Consider 56 compounds from ChEMBL document CHEMBL4513216, “Probing the Open Global Health Chemical Diversity Library for Multistage-Active Starting Points for Next-Generation Antimalarials” (ACS Infect Dis, 2020).

In all, about 69,000 compounds went through this assay and about 8,600 (12%) showed an effect of 50% or more. Many of the other results were omitted from the sample, so strong results are more common in it than they were.

The test system of the test is Plasmodium berghei. As to the kind of experiment: Screen against P. berghei liver stage (PbLuc), transformed with Luciferase, at 10uM. The class given is functional, HepG2. The note with it: tested at 10 uM.
Take `CC(C)(C)CC(=O)Nc1ccccc1SCC(N)=O`: the INHIBITION is -53.6%.

Turning to `COC(=O)CC1c2cccnc2C(=O)N1Cc1ccccc1` (stereo unspecified), the INHIBITION is on record as 36.6%.

Turning to `N#Cc1cccc(OCC(=O)N(Cc2ccncc2)C2CC2)c1`, the INHIBITION came out at 59.1%.

Regarding `Cn1cc(NC(=O)c2cccc(Cl)c2)c(=O)n(C)c1=O`, the INHIBITION was 56.1%.

As to `Cc1c(C(=O)N2CCOCC2)nnn1-c1ccc2ncccc2c1`, the INHIBITION is given as -29.7%.

On to `COc1ccc(-c2noc(CNC(C)Cn3cccn3)n2)c(OC)c1` (stereo unspecified), for which the INHIBITION came to 53.8%.

With `COCCN1CCN(CC(=O)N(C)Cc2ccsc2)CC1`, the INHIBITION was determined as 65.7%.

Turning to `O=C(CCCc1ccccn1)N1CCCC1c1noc(C2CC2)n1` (stereo unspecified), the INHIBITION amounted to 0.411%.

With `Cc1ncsc1CN1CCC2(CC1)CC(=O)N(Cc1ccc(Cl)cc1)C2`, the INHIBITION is -16%.

As to `Cc1ncc2c(n1)CN(CCCOc1ccc(C#N)cc1)CC2`, the INHIBITION is on record as 19.2%.

In the case of `Cc1ccsc1CN(CCN(C)C)C(=O)C1=NNC(=O)CC1`, the INHIBITION is 67.2%.

As to `CC(C)COc1ccccc1CN(C)C(=O)c1cc(=O)[nH]c(=O)[nH]1`, the INHIBITION was 10.6%.

Consider `COc1cc(N2C[C@H]3CCC[C@@H](CN4CCCC4)[C@H]3C2)ncn1`, for which the INHIBITION came to 76.5%.

With `Cc1nn(C)c(N(C)C)c1CNCC(O)COc1ccc(F)cc1` (stereo unspecified), the INHIBITION was 0%.

Take `O=C(c1cccnc1)N1C[C@H]2CC[C@@H](C1)N(Cc1cc(F)ccc1F)C2`: the INHIBITION came out at 19.2%.

As for `O=C(c1ccco1)N1CCCC2(CN(Cc3ccoc3)CCO2)C1` (stereo unspecified), the INHIBITION was determined as -8.25%.

With `CCN(C)Cc1n[nH]c(=O)n1-c1ccc(C)c(C)c1`, the INHIBITION turned out to be 46.7%.

`Cc1ncnc2c1CCN(C(=O)c1ccncc1F)CC2`: the INHIBITION is listed as 68.4%.

As to `COc1c(CNC2CCc3cc(F)ccc32)c(C)nn1C` (stereo unspecified), the INHIBITION was 35.8%.

For `CCN(CC)CCNc1ncc(-c2cc(C)no2)c(-c2ccoc2C)n1`, the INHIBITION worked out at 33.5%.

Turning to `Cc1nccn1C1CCCN(C(=O)c2ccc(N(C)C)nn2)C1` (stereo unspecified), the INHIBITION was -22.9%.

For the compound `Cc1nn(C)c2cn(CC(=O)N3CCN(c4ccccn4)CC3)nc12`, the INHIBITION was 30%.

On to `O=C(c1ccncc1)N1CC[C@H]2[C@H]1CCN2S(=O)(=O)C1CC1`, for which the INHIBITION was -69.3%.

`Cc1oc2c(c1C(=O)N1C[C@H](O)[C@]3(CCCO3)C1)CCCC2`: the INHIBITION is recorded as 3.95%.

`Cc1ccn(CCC(=O)NCc2ccc(C)o2)n1`: the INHIBITION came out at 27.5%.

With `COc1c(C2CCCN2Cc2nnc(C3CC3)n2C)c(C)nn1C` (stereo unspecified), the INHIBITION came to 5.94%.

Consider `COCc1nc(CN2CCOC(CNc3cccnn3)C2)cs1` (stereo unspecified), for which the INHIBITION is 14.1%.

Turning to `CC(=O)N(C)c1nc(CN2CCCC2c2cnn(C)c2)cs1` (stereo unspecified), the INHIBITION was 50.3%.

For `Cc1cccc(-c2noc(CN3CC(n4cccn4)C3)n2)c1`, the INHIBITION was 14.1%.

`NC(=O)C1CCN(C(=O)NC2CCN(CC3CCCC3)C2)CC1` (stereo unspecified): the INHIBITION is 7.83%.

`COc1ccc(N2CCN(C(=O)Cn3nc(C)c(Cl)c3C)CC2)cc1`: the INHIBITION stood at 7.44%.

In the case of `CCOc1ccccc1-n1c(-c2cn(CC)nc2C)n[nH]c1=O`, the INHIBITION is 18%.

In the case of `Cn1c2ncccc2c(=O)n1CC(=O)NCCc1c(F)cccc1F`, the INHIBITION is reported as 39.6%.

As to `COc1ccc(N2CCN(C(=O)COc3c(C)occc3=O)CC2)cc1`, the INHIBITION is given as -1.99%.

Take `COc1ccc2cc(C(=O)N3CC[C@H](CO)[C@H](O)C3)n(C)c2c1`: the INHIBITION is 27.6%.

Consider `Cn1cccc1C(O)CNC(=O)c1ccc(C(F)(F)F)cc1` (stereo unspecified), for which the INHIBITION came out at -118%.

As to `CCN(CC)CCN(C)Cc1cn(C)nc1-c1ccc2c(c1)OCCO2`, the INHIBITION was 39.4%.

In the case of `COc1ncc(NCc2ccc(C#N)cc2)cc1C(N)=O`, the INHIBITION is recorded as 8.12%.

Take `CCN(CC)C(=O)Cn1cc(C(=O)NCCCc2scnc2C)nn1`: the INHIBITION is on record as 56.3%.

With `CCC(=O)N1CCN(C(=O)Nc2cccc(C#N)c2)[C@H]2CS(=O)(=O)C[C@H]21`, the INHIBITION is on record as -2.09%.

On to `Cc1csc(CCNC(=O)NC(C)Cn2cccn2)n1` (stereo unspecified), for which the INHIBITION is listed as -7.31%.

For the compound `CCCC1C=CCN1C(=O)c1cc(COc2ccccc2)[nH]n1` (stereo unspecified), the INHIBITION is given as -1.49%.

Turning to `Cc1cnc2n(c1=O)CC(C(=O)Nc1ccccc1Cl)CS2` (stereo unspecified), the INHIBITION is -17%.

On to `Cc1cc(C(=O)Nc2ccc(OCCN3CCN(C)CC3)cc2)[nH]n1`, for which the INHIBITION worked out at -49.9%.

With `Cc1cc(C(=O)NCc2ccccn2)no1`, the INHIBITION is given as -1.88%.

With `CN(C)c1cc(C2CCCN2Cc2ccccc2OCC(=O)O)ccn1` (stereo unspecified), the INHIBITION is 24.4%.

With `CS(=O)(=O)NCc1cccc(COC2CCCCC2)c1`, the INHIBITION is on record as 9.63%.

`COc1ccccc1C1(NCc2c(C)nc3c(C)cccn23)CCCC1`: the INHIBITION is listed as 49%.

`Cc1c[nH]nc1C1CCCN1Cc1nccn1C` (stereo unspecified): the INHIBITION is 18.4%.

For the compound `CC(CNC(=O)N1CCN(Cc2ccon2)CC1)N(C)C1CC1` (stereo unspecified), the INHIBITION is reported as 4.62%.

In the case of `COc1ccc(OC)c(CCNc2ncc(S(N)(=O)=O)s2)c1`, the INHIBITION turned out to be -19.9%.

In the case of `Cc1cnn(C2CN(Cc3nc(-c4ccccn4)no3)C2)c1`, the INHIBITION is reported as 51.1%.

In the case of `COc1cccc(-n2cc3[nH]c(=O)n(C(C)C)n3c2=O)c1`, the INHIBITION stood at -34%.

`c1ccc(Cn2cccn2)c(CNCc2cnc(N3CCCC3)nc2)c1`: the INHIBITION was found to be 22.6%.

`CCN(C)c1ncnc2c1CCN(C(=O)c1cnccn1)CC2`: the INHIBITION is given as -66%.

For the compound `CC(=O)Nc1ncc(S(=O)(=O)N2CCC(C)CC2)s1`, the INHIBITION is on record as 61.2%.
